Consider 56 compounds from PubChem BioAssay AID743279 (National Center for Advancing Translational Sciences (NCATS), 2014).

Molecules are shown by their SMILES. Out of some 360,000 compounds screened, about 17,000 (4.7%) were called active. Another 5% or so got no clear call; they are omitted. This is one part of a sample in which actives are shown more often than they occur. No stated cut-off is given here; in the data, active means activity change below about -50%; inconclusive means mostly about -30% to -49%; inactive means weaker than that.
On the % scale 0 is the no-effect control and ±100 the full control effect.

The nature of the assay: qHTS for Inhibitors of Inflammasome Signaling: IL-1-beta AlphaLISA Primary Screen. The following applies: THP-1 LPS/ATP IL-1B secretion, 16 h; at 57.5 µM, hits give low values. An outline of the steps:
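Secreted IL-1B measured by AlphaLISA bead assay after 16 h compound exposure of THP-1 cells; compounds (final up to 57.5 uM) added 1 h before LPS (250 ng/mL) and ATP (1.25 mM) stimulation; lower signal means less secretion.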
On the technique in general: In qHTS, concentration-response curves come from the screen itself.
On to `O=C(C(Cc1ccccc1)n1cccc1)N1CCN(C2CCCCC2)CC1` (stereo unspecified), for which the activity change is 8.33% (inactive). On to `COc1cc(CCC(=O)N2CCN(c3ccccc3Cl)CC2)cc(OC)c1OC`, for which the activity change was 7.36% (inactive).

Take `Cc1nn(-c2ccccc2)c(Cl)c1/C=C/C(=O)c1ccc(O)cc1`: the activity change was -94.5% (active). In the case of `N#Cc1nc(Cc2cccc3ccccc23)oc1NCc1ccc2c(c1)OCO2`, the activity change was -53.4% (active). As to `COc1ccccc1OCC(=O)OCc1cc(-c2ccco2)on1`, the activity change was 1.02% (inactive). The value for `CCCNC(=O)C1(C)CCN(C(=O)c2ccccc2OC(F)(F)F)C1` (stereo unspecified) was 15.8% (inactive); that for `O=C(Nc1ccc(F)cc1)N1CCCC(c2nc3c(nnn3Cc3ccccc3Cl)c(=O)[nH]2)C1` (stereo unspecified) was -15.2% (inactive); that for `CCc1ccc(NC(=O)C(=O)NNC(=O)c2cccs2)cc1` was -11.1% (inactive). The value for `CCCCCCN1CCN(C2CN(Cc3cn(Cc4ccc(F)cc4)nn3)S(=O)(=O)C2)CC1` (stereo unspecified) was 18.3% (inactive). On to `CNc1cc(-c2c(OC)cccc2OC)ncn1`, for which the activity change is 22.1% (inactive). With `CN(CC(=O)NCc1ccc2c(c1)OCO2)CC(=O)Nc1ccc(F)c(F)c1F`, the activity change is -7.29% (inactive).

In the case of `O=[N+]([O-])c1ccc(O)c(/C=N/Nc2ccccc2[N+](=O)[O-])c1`, the activity change is -51.4% (active).

As for `Cc1cc(NC(=O)CCC(=O)N(CC(=O)NC2CCCC2)c2ccc(F)cc2)no1`, the activity change is 8.19% (inactive). In the case of `Cc1ccc(Nc2cc(C)nc3c(C)ccc([N+](=O)[O-])c23)cc1`, the activity change was -61.1% (active). Turning to `O=C(CN1CCCCCC1)Nc1ccc(S(=O)(=O)N2CCCCC2)cc1`, the activity change is -59.2% (active). With `COc1ccc(NS(=O)(=O)c2cccc(C(=O)NCCc3ccc(S(N)(=O)=O)cc3)c2)cc1`, the activity change is 6.56% (inactive). Take `CCOC(=O)c1ccc(NC(=O)c2nc[nH]c2C(=O)N[C@@H](CCCCNC(=O)OC(C)(C)C)C(=O)OC(C)(C)C)cc1`: the activity change was -62.8% (active). Regarding `CC(O)CNCCOc1cccc(Oc2ccccc2)c1` (stereo unspecified), the activity change was -29% (inactive). Take `CCOC(=O)c1ccccc1OC(=O)Oc1ccccc1C(=O)OCC`: the activity change was -16.9% (inactive).

In the case of `C/C(=N\NC(=S)NCc1ccccc1)c1ccc(Cl)cc1`, the activity change is 0% (inactive). As to `CCc1nc2ccc(C(=O)NCc3ccc(OC)cc3)cn2c1N(CC)Cc1cccc(Br)c1`, the activity change was -70.8% (active).

On to `Cc1nc(N=C(N)N)nc2c(C)cccc12`, for which the activity change was -96% (active). Consider `O=C(CC1SC(=Nc2ccccc2)N(Cc2ccccn2)C1=O)Nc1cccc(Cl)c1` (stereo unspecified), for which the activity change was -60.7% (active). For the compound `Cc1ccc(CC(=O)Nc2ccc(OC(F)F)c(Cl)c2)cc1C`, the activity change was 2.16% (inactive). Consider `CC(C)CCNC(=O)c1[nH]c(C(F)(F)F)nc1-c1ccccc1`, for which the activity change is 28.5% (inactive). For the compound `CC(=O)c1c(N2CCOCC2)nc(=S)n(Cc2ccccc2)c1C`, the activity change was 30.6% (inactive). For `O=C(Nc1ccncc1)c1cc2ccccc2o1`, the activity change is -4.22% (inactive). With `Fc1ccc(-c2ccc(-c3nn4c(-c5ccco5)nnc4s3)o2)cc1`, the activity change is -8.52% (inactive). For `CC(C)c1ccc(CC(=O)N2CCC2(C)C(=O)NS(=O)(=O)c2ccc(C(C)(C)C)cc2)cc1` (stereo unspecified) the value was 19.2% (inactive). For `COc1ccc(-c2nnc(SCC(=O)c3ccco3)n2-c2ccccc2)cc1` the value was -3.17% (inactive). The value for `Clc1ccc(C[n+]2cc(-c3ccc(Cl)cc3)n3c2CCC3)cc1` was -53.1% (active). With `CN(C)S(=O)(=O)c1cccc(NC(=O)Cc2ccsc2)c1`, the activity change is 19.3% (inactive).

`O=[N+]([O-])c1ccc(N2CCOCC2)cc1`: the activity change was -12% (inactive). Regarding `N#C/C=C\Oc1ccc(Cl)cc1N`, the activity change is -9.78% (inactive). On to `Fc1ccc(Cn2nnnc2C(c2cccs2)N2CCCCCC2)cc1` (stereo unspecified), for which the activity change was -13.3% (inactive). In the case of `OC[C@@H]1CN(Cc2ccc(F)cc2)C[C@H](n2cnc3c(NC4CCCC4)ncnc32)O1`, the activity change was 0% (inactive).

`O=C(NCCCn1ccnc1)c1ccccc1F`: the activity change is 8.56% (inactive). Turning to `Nc1nc2c(ncn2[C@@H]2O[C@H](CNS(=O)(=O)N3CCc4ccccc4C3)[C@@H](O)[C@H]2O)c(=O)[nH]1`, the activity change was 0.653% (inactive). `COCCCNC(=O)CN1C(=O)CSc2ccc(S(=O)(=O)N3CCOCC3)cc21`: the activity change is -5.17% (inactive). Regarding `CCCCCCN1C[C@H](O)[C@@H](n2cc(C3CC3)nn2)C[C@@H]1c1ccc(Cl)cc1`, the activity change is 82% (inactive). As to `CCN(CC)CCN(C(=O)c1cc(Cl)sc1Cl)c1nc2cc3c(cc2s1)OCO3`, the activity change is 0% (inactive). `CN1C(c2ccc(F)cc2)=CS/C1=C(/C#N)c1nnc2n1-c1ccccc1SC2`: the activity change is -68.6% (active). On to `C=CCn1c(Cn2nnc3ccccc32)nnc1SCC(=O)N/N=C/c1cc(Br)cc(OC)c1O`, for which the activity change was 1% (inactive).

For the compound `CCOC(=O)[C@]12CCCC=C1N(CCC1=CCCCC1)C(=O)[C@H](CC(=O)N1CCSCC1)C2`, the activity change was 15.1% (inactive). As for `O=C(CNC(=O)c1ccc(-c2ccccc2)cc1)OCc1ccc(Cl)cc1`, the activity change was 18.8% (inactive). Consider `COc1ccc(C(=O)/C=C/Nc2ccccn2)cc1`, for which the activity change was -1.59% (inactive). As for `COCCn1cnnc1SCC(=O)Nc1cccc(S(=O)(=O)N2CCCCC2)c1`, the activity change was 5.3% (inactive). Turning to `Cc1ccc(NC(=O)COC(=O)CN2CCSC2=O)cc1F`, the activity change was 4.94% (inactive).

Consider `O=[N+]([O-])c1cccc(/C=N/Nc2ncc(Br)cn2)c1`, for which the activity change was -8.3% (inactive). For the compound `COc1ccc(NC(=O)c2cc(=O)[nH]c3ccccc23)cc1S(=O)(=O)N1CCOCC1`, the activity change was -13.1% (inactive). In the case of `O=C(O)c1ccccc1/C=N/Nc1ccc(S(=O)(=O)Nc2ccc(Cl)cc2)cc1[N+](=O)[O-]`, the activity change is 12.8% (inactive).

Turning to `COc1ccc(C(=O)/C=C/c2cccnc2)c(OC)c1`, the activity change was -96.6% (active).

For `CCOCCCn1c(NN)nc2ccccc2c1=O`, the activity change was -13.8% (inactive). Turning to `CCOC(=O)N1CCC(N2Cc3cccc(C(=O)Nc4ccc(S(=O)(=O)N(CC)CC)cc4)c3C2=O)CC1`, the activity change was 63.8% (inactive). On to `COc1ccccc1-n1nnnc1S(=O)(=O)Cc1ccc(Cl)cc1`, for which the activity change was -119% (active).

In the case of `O=C1NN(c2ccccc2)C(=O)/C1=C/c1ccc(-c2cccc(C(=O)O)c2)o1`, the activity change is -4.59% (inactive).
